Shown are actives, neighbours in structure and some others; about 12% of the full set was active somewhere.
JMJD2A Tudor = qHTS Assay for Inhibitors of JMJD2A-Tudor Domain. AlphaScreen JMJD2A-Tudor / H3K4me3 peptide binding. Lysine-specific demethylase 4A (Homo sapiens), O75164. AID 504339, 2011. Potency, µM (top dose mostly 114 µM), for the others: at the top dose activity change, negative = inhibition, hits mostly inhibitors. actives 4.4% (n = 390,000); further: on the % scale 0 is the no-effect control and ±100 the full control effect; nearly all actives have a fitted effect of over 50% in size
Target sequence (O75164 whole entry, looked up, the tested form may be a part): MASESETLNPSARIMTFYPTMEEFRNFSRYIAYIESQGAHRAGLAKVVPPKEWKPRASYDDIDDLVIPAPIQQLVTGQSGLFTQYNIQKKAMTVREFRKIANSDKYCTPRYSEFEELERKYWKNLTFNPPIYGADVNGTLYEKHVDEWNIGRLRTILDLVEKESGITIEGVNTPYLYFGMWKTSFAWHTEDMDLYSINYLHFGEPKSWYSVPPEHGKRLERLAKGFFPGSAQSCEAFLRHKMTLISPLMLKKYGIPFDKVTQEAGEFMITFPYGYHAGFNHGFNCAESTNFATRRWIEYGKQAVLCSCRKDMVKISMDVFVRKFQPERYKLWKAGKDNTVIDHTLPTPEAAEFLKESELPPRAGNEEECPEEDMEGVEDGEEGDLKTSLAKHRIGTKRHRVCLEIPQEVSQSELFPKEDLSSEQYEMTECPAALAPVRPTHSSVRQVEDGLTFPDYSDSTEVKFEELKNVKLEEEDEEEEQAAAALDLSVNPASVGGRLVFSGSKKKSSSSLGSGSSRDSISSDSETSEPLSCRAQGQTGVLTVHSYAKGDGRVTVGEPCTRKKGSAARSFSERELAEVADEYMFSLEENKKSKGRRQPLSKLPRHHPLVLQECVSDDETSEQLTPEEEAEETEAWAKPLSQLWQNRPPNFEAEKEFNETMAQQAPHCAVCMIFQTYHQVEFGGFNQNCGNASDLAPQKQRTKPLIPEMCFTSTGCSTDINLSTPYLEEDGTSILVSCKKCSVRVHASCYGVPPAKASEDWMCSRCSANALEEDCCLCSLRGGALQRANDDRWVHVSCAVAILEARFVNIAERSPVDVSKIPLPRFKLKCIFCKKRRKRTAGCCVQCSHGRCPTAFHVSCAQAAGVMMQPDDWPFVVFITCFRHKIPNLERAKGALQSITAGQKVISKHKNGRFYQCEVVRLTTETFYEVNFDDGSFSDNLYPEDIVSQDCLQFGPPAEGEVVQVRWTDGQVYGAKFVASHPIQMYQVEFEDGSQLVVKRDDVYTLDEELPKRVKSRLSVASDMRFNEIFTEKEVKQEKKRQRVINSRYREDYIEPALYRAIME
HP1b binding inh = HTS for Inhibitors of HP1-beta Chromodomain Interactions with Methylated Histone Tails; AID 540317, 2011; Potency, µM (titrated, usually from 114 µM), without a hit: top-dose activity change, negative = inhibition, usual class: inhibitors; actives 0.56% (n = 390,000); Chromobox protein homolog 1 (Homo sapiens), P83916; AlphaScreen HP1-beta / biotin-H3K9me3 peptide binding; further: nearly all actives have a fitted effect of over 70% in size
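AlphaScreen: HP1-beta (50 nM) preformed 30 min with biotin-H3(1-18)K9me3 peptide (50 nM) in PBS pH 7.4, 0.01% Tween-20. Compound added for 30 min at RT, then streptavidin donor/nickel chelate acceptor beads (10 ug/mL) for 30 min.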
BAZ2B inh = qHTS Assay for Inhibitors of BAZ2B. actives 4.4% (n = 360,000). AID 504333, 2011. AlphaScreen BAZ2B-H3K14Ac peptide displacement. Potency, µM (titrated, usually from 114 µM), without a hit: at the highest dose activity change, negative = inhibition, usual class: inhibitors; further: on the % scale 0 is the no-effect control and ±100 the full control effect; nearly all actives have a fitted effect of over 60% in size
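Compounds, titrated to a top concentration of 110 uM, were incubated 30 min at room temperature with preformed BAZ2B/acetyl-K14 H3 peptide complex (50 nM each). Proximity signal was measured by AlphaScreen after 20 min with beads.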
G9a block = qHTS Assay for Inhibitors of Histone Lysine Methyltransferase G9a. Histone-lysine N-methyltransferase EHMT2 (Homo sapiens), Q96KQ7. G9a H3K9 monomethylation, AlphaScreen, 2 h. Potency, µM (titrated, usually from 102 µM), for the others: at the highest dose activity, negative = inhibition, usual class: inhibitors. actives 8.8% (n = 350,000). AID 504332, 2011; further: on the % scale 0 is the no-effect control and ±100 the full control effect; nearly all actives have a fitted effect of over 75% in size
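Using a bead-based AlphaScreen, monomethylated H3K9 product from 2 h room-temperature reactions (G9a 20 nM, peptide 500 nM, SAM 20 uM) was detected with 0.5 ug/mL rabbit anti-H3K9me1 antibody.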
L3MBTL1 block = qHTS Assay for the Inhibitors of L3MBTL1; AlphaScreen L3MBTL1–H3K9me1 peptide binding; Potency, µM (series often up to 57.1 µM), inactives show at the highest dose activity, negative = inhibition, actives largely listed as inhibitors; actives 0.66% (n = 230,000); AID 485360, 2010; further: on the % scale 0 is the no-effect control and ±100 the full control effect; nearly all actives have a fitted effect of over 60% in size
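Displacement of a biotinylated histone H3(1-15) peptide monomethylated at Lys9 (75 nM) from L3MBTL1 (50 nM) was measured by AlphaScreen after a 30 min room-temperature compound incubation; cefsulodin titration served as intraplate control.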
Sfp inh = qHTS Assay for Inhibitors of Bacillus subtilis Sfp phosphopantetheinyl transferase (PPTase) | Biochemical Sfp PPTase activity, qHTS | Potency, µM, without a hit: largest response in the series, negative = inhibition, usual class: inhibitors | actives 3.5% (n = 310,000) | AID 1490, 2009;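 further: the enzyme is Sfp with the accession as filed and its product quenches rhodamine fluorescence; 0% = enzyme reaction without inhibitor and -100% = no enzyme wells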
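Fluorescence-quenching assay: 15 nM Sfp-PPTase preincubated 15 min at room temperature with compound, then 5 uM rhodamine-CoA and 12.5 uM BHQ-2-labelled YbbR peptide added. Fluorescence (ex 525/em 598 nm) read at start and after 30 min; difference gives rate.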
The depositor's hits bear a star; ? = inconclusive; . = not tested or not shown; [ ] = remark or other dose. The call rests on the fitted dose curve; in most records, active means well fitted curve in the direction sought with a large enough effect; inconclusive means small, poorly fitted or top-dose-only effect, or another doubt; inactive means no such curve, though single readings can be large; an effect the other way counts as inactive or inconclusive. Potency means the concentration at half of the fitted maximal effect.

SMILES	JMJD2A Tudor	HP1b binding inh	BAZ2B inh	G9a block	L3MBTL1 block	Sfp inh
C(=N\Nc1nc(N2CCCCC2)nc(N2CCCCC2)n1)/c1c[nH]c2ccccc12	35.5µM*	5.6%	39.8µM*	?	?	24.5%
CCOCCCNC(=O)/C(C#N)=C/c1cc(OC)c(O)c([N+](=O)[O-])c1	-22.8%	-17.0%	?	50.1µM*	-16.1%	-24.2%
CCOC(=O)C1CCCN(CCC(=O)Nc2ccc(OC)cc2OC)C1 (stereo not given)	2.0%	22.1%	-0.7%	1.7%[59 µM]	.	.
O=C1CN(C(=O)CSc2nc3ccccc3n2CCc2ccccc2)c2ccccc2N1	-1.1%	21.7%	-34.4%	10µM*	-5.8%	-17.4%
O=C1c2ccccc2C(Nc2cccc(C(F)(F)F)c2)N1Cc1ccco1 (stereo not given)	?	18.1%	-7.3%	70.8µM*	.	39.8µM*
CCOc1ccccc1CNC(=O)c1ccc(NC(=O)C2=C(C)OCCS2)cc1	-34.5%	29.4%	?	31.6µM*	.	11.1%
C(=N\Nc1nc2ccccc2[nH]1)/c1ccccc1	-17.5%	29.9%	-22.0%	-12.1%[12.7 µM]	-2.2%	-7.9%
COc1ccc(CNc2ncncc2-c2ccccc2C(F)(F)F)c(OC)c1	.	.	.	2.2%[0.501 µM]	.	-14.5%
COC(=O)c1sc(-c2ccc(Cl)cc2)cc1NC(=O)COCC(=O)O	-19.9%	22.8%	?	56.2µM*	.	2.5%
O=C1CCCCCCC1Sc1ccccc1[N+](=O)[O-] (stereo not given)	-17.1%[11.4 µM]	?	?	11.2µM*	.	-29.7%
COc1ccc(CCC(=O)NCc2nc3cccnc3n2Cc2cccc(OC)c2)cc1	-7.1%	13.9%[57 µM]	-3.3%	9.3%[59 µM]	.	.
CCCn1c(N)c(C(=O)CSc2nc(C)cs2)c(=O)[nH]c1=O	-9.8%	10.4%	1.0%	2.8%[59 µM]	.	17.8%
Cc1cccc(C(=O)Nc2nc(-c3ccc(Br)cc3)ns2)c1	-2.3%	37.5%	1.2%	?	.	.
COc1ccccc1NC(=O)COC(=O)c1cc2c(s1)CCC2	50.1µM*	?	56.2µM*	44.7µM*	?	.
O=C(CSc1ncccn1)N/N=C/c1cccc(OC2CSC2)c1	-12.9%	23.5%	?	-26.1%	3.7%	2.4%
CCOC(=S)SCc1cn2ccccc2n1	-8.1%	6.9%	-21.7%	?	.	50.1µM*
CCc1nnc(NS(=O)(=O)c2ccc(NC(=S)NC(=O)c3ccccc3)cc2)s1	?	-6.2%	?	?	-4.1%	5.1%
Cc1nc(C)c(C(=O)C2=C(O)C(=O)N(CCN3CCOCC3)C2c2cccs2)s1 (stereo not given)	?	35.1%	-32.2%	?	-1.1%	-20.9%
Cc1sc2c(c1C)c(=O)n(-c1ccc(Cl)cc1)c(=O)n2Cc1c(F)cccc1Cl	-16.7%	5.2%	3.4%	-6.3%[59 µM]	.	.
C=CCn1c(-c2cccn(Cc3ccc(Cl)cc3)c2=O)n[nH]c1=S	10µM*	1.3%	-9.2%	4.47µM*	4.7%	6.9%
O=C(c1ccc(CS(=O)c2ccccc2Cl)o1)N1CCN(c2ccccn2)CC1 (stereo not given)	-3.9%	45.7%	-15.1%	89.1µM*	.	5.8%
Cc1ccc(CNC(=O)CCS(=O)(=O)c2ccc(Br)s2)o1	-20.5%	-23.6%	2.1%	?	-3.0%[11.4 µM]	39.8µM*
COc1ccc(CNC(=O)CC2C[C@H](C(=O)N3CCOCC3)[C@@]3(CCC4CCCC4)c4[nH]c5ccccc5c4CCN3C2=O)cc1OC (stereo not given in full)	?	-6.5%	.	.	-5.1%	.
Cc1ccc(C(=O)CSc2n[nH]c(-c3ccco3)n2)cc1C	-33.1%	-4.3%	?	?	.	14.8%
Cc1cc(C)n(-c2ccc(C(=O)OCC(=O)N(CC(C)C)C3CCS(=O)(=O)C3)cc2)n1 (stereo not given)	6.1%	22.3%	-6.0%	-44.3%[12.7 µM]	-2.2%	11.0%
SMILES	JMJD2A Tudor	HP1b binding inh	BAZ2B inh	G9a block	L3MBTL1 block	Sfp inh
NC(=Nc1ccccc1)N(c1ccccc1)c1ccccc1	-9.7%	-4.8%	.	.	.	.
O=C(NCc1ccccn1)c1ccc(/C=N/O)nc1	17.8µM*	22.9%	44.7µM*	-4.9%	-3.6%	50.1µM*
CCCCOc1cccc(C(=O)N(Cc2ccc(N(C)C)cc2)C2CCS(=O)(=O)C2)c1 (stereo not given)	56.2µM*	?	-19.0%	27.6%[59 µM]	.	.
[N-]=C=C1C(=O)NC(=O)C([n+]2ccc(-c3ccncc3)cc2)C1c1ccccc1C(F)(F)F (stereo not given)	-5.9%	22.4%	?	.	.	50.1µM*
C=CCc1ccccc1OCC(O)CN1CCN(C(=O)OCC)CC1 (stereo not given)	-11.5%	19.5%	20.6%	29.1%[2.33 µM]	44.1%	-12.6%
OC[C@H]1O[C@H](n2cnc3c(N[C@H]4CCC[C@@H]4O)ncnc32)[C@H](O)[C@@H]1O	.	.	.	38.8%[59 µM]	.	.
N#CC1=C(S)N(c2ccccc2)C(c2cccs2)NC1=O (stereo not given)	-19.6%	7.3%	-21.9%	?	15.1%	10µM*
CCOC(=O)N1CCN(S(=O)(=O)c2ccc(C(=O)Nc3sc4c(c3C(=O)OC)CCN(C)C4)cc2)CC1	-28.1%	31.8%	-22.6%	56.2µM*	.	8.4%
Cc1ccc(NC(=O)Nc2sc(=S)n(C)c2C)cc1	-15.4%	-22.5%	-2.5%	25.1µM*	.	56.2µM*
O=C1NC(c2ccccc2Cl)=N/C1=C/c1ccco1	-25.2%	2.9%	?	.	-13.6%	-15.9%
COc1ccccc1CN1CCC(CNC(=O)c2cnn(-c3ccc(Cl)cc3)c2C2CCN(C(=O)OC(C)(C)C)CC2)CC1	-31.1%	25.2%	3.3%[57.1 µM]	-26.7%[59 µM]	.	.
CCOCCCNC(=O)C1CCN(c2nc3ccc(C)cc3[nH]2)CC1	-10.1%	23.9%[57 µM]	4.7%	-2.2%[59 µM]	.	.
Cc1cc(C)cc(NC2=NCC(=O)N2Cc2ccccc2)c1	-30.1%	22.0%	-6.9%	18.0%[12.7 µM]	.	2.8%
N=C1c2ccccc2CN1c1ccc(N2CCOCC2)c(S(=O)(=O)Nc2ccc(Cl)cc2)c1	.	.	?	.	-7.3%	10µM*
Clc1ccc(CSc2nnc(NC3=NCCCCC3)s2)cc1	51.6%	110.3%	32.5%	23.9%	.	3.5%
COC(=O)CC(c1ccc(C#N)cc1)n1c(C)ccc1C (stereo not given)	-19.9%	14.8%	-18.7%	5.7%	-2.7%	27.7%
COc1cccc(NC(=S)/C(=C(\[O-])c2ccc(C)c([N+](=O)[O-])c2)[n+]2ccccc2)c1	?	-22.4%	?	?	.	56.2µM*
CCCCCc1c(O)c2ccccc2[nH]c1=O	-17.6%	9.7%	12.3%	8.1%[59 µM]	-1.8%	-3.7%
